40 molecules from PubChem BioAssay (Tox21) can be followed below.

Inconclusive results are not listed. Unmarked numbers belong to inactive results. Calls of active or inactive are those of the source. Calls follow the shape of the dose curve; as a rule, active = well fitted cell-killing curve with a large enough effect in the repeat runs; inconclusive = weak or mixed curves, or effect the other way; inactive = flat fitted curve, though single readings scatter.
% is scaled to controls: 0 for no effect and ±100 for the full control effect; potency is read from the fitted curve at half-maximal effect.

A short description of this assay: cAMP Responsive Elements (CRE) small molecule antagonists, cell-based qHTS assay: qHTS cell viability counter screen (AID 2060913). Also: nearly all actives have a fitted effect of over 40% in size. The settings on record: CRE-bla HEK293T viability, CellTiter-Glo luminescence, 5 h; series mostly up to 92.4 µM; viability change, negative = cytotoxic: at the top concentration. The method, boiled down: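 Cytotoxicity read in the same wells as the CRE-bla HEK293T antagonist assay: after 3 h compound with 0.25 uM NKH477 final and 2 h beta-lactamase substrate, CellTiter-Glo luminescence measured.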
On the technique in general: qHTS replaces the single test concentration by a dilution series.
As to `FC(F)(F)c1cccc(C2=CCN(CCc3ccc4ccccc4c3)CC2)c1`, the “viability change, negative = cytotoxic” value is 3.6% [at 42.5 µM]. As for `C=CC(=O)OC(C)(C)C`, the “viability change, negative = cytotoxic” value is -3%.

`Oc1cc(Cl)cc(Cl)c1`: the “viability change, negative = cytotoxic” value is -17%. As for `Brc1c(Br)c(Br)c(Br)c(Br)c1Br`, the viability change, negative = cytotoxic was 0.231% [at 8.39 µM]. Turning to `Clc1ccc(C(c2ccccc2Cl)C(Cl)(Cl)Cl)cc1` (stereo not given), the “viability change, negative = cytotoxic” value is -19.3%. For the molecule `CCN1CCC2(CC1)COc1cc3c(cc12)N(C(=O)c1ccc(-c2ccc(-c4nnc(C)o4)cc2C)cc1)CC3`, the Potency is 56.4 µM (active). Turning to `CCOP(=O)(Sc1ccccc1)Sc1ccccc1`, the “viability change, negative = cytotoxic” value was 0.383%.

Turning to `Oc1cc(Cl)c(Cl)c(Cl)c1`, the Potency was 51.7 µM (active).

With `Cc1nc2ccccc2c(=O)n1-c1ccccc1Cl`, the “viability change, negative = cytotoxic” value is -0.647%.

For `CCOC(=O)c1ncn2c1CN(C)C(=O)c1c(I)cccc1-2`, the “viability change, negative = cytotoxic” value is -2.46% [at 42.5 µM]. With `CNC(=O)Oc1ccccc1C1OCCO1`, the “viability change, negative = cytotoxic” value is -6.27%.

On to `CC(C)[C@H](C(=O)OC(C#N)c1cccc(Oc2ccccc2)c1)c1ccc(OC(F)F)cc1` (stereo not given in full), for which the “viability change, negative = cytotoxic” value is -19.2%. On to `C1=CCC=C1`, for which the “viability change, negative = cytotoxic” value is 0%.

Consider `COc1ccc(OC)c(C=O)c1`, for which the “viability change, negative = cytotoxic” value is 12%. Still for that read-out and setting: as for `OC(c1ccc(F)cc1)(c1cncnc1)c1ccccc1Cl` (stereo not given), the figure is 2.2%. On the same count and under the same terms, with `O=C(O)c1ccccc1C(=O)Nc1cccc2ccccc12` the figure was 2.86%; with `Cc1cnc(C2=NC(C)(C(C)C)C(=O)N2)c(C(=O)O)c1` (stereo not given), -4.65%. As for `CC(C)OC(=O)Nc1ccccc1`, the Potency entry is “inactive”.

Turning to `CC(Cc1ccccc1)NCc1ccccc1Cl` (stereo not given), the “viability change, negative = cytotoxic” value was -3.12% [at 42.5 µM]. Same read-out and setting: with `CC(=O)O[C@H]1CC[C@@]2(C)C(=CC[C@@H]3[C@@H]2CC[C@]2(C)C(=O)CC[C@@H]32)C1` the figure was 0.633%; with `COc1cc(OC)c(OC)cc1C=O`, 4.09%. Take `C=CCc1ccccc1O`: the “viability change, negative = cytotoxic” value is 7.6%.

Take `CC(C)(C)OOC(C)(C)C`: the Potency result was “inactive”. Take `CC1CC(CC2CCC(N)C(C)C2)CCC1N` (stereo not given): the “viability change, negative = cytotoxic” value was 6.34%. On the same count and under the same terms, with `Cc1cc(C(C)(C)c2ccc(O)c(C)c2)ccc1O` the figure was -16.4%; with `CC1COC2(c3ccccc3Cl)c3cc(Cl)ccc3NC(=O)CN12` (stereo not given), 3.64% [at 42.5 µM].

`CCCN(CCC)c1c([N+](=O)[O-])cc(S(N)(=O)=O)cc1[N+](=O)[O-]`: the Potency is 43 µM (active).

As to `CCC(C)(C)C(=O)OC1=C(c2ccc(Cl)cc2Cl)C(=O)OC12CCCCC2`, the “viability change, negative = cytotoxic” value is 9.07%.

As for `O=[N+]([O-])c1ccc(Oc2ccc(Cl)cc2Cl)cc1`, the Potency result was “inactive”.

For `[F][Sn]([c]1ccccc1)([c]1ccccc1)[c]1ccccc1`, the Potency was 5.45 µM (active). As for `COC(=O)c1ccccc1S(=O)(=O)NC(=O)Nc1nc(C)nc(OC)n1`, the “viability change, negative = cytotoxic” value was 7.45%. The same measure, in the same setting: as for `O=C(Nc1ccc(F)cc1F)c1cccnc1Oc1cccc(C(F)(F)F)c1`, the figure is -1.94%. On to `CCOC(=O)[C@]1(c2ccccc2)Oc2ccccc2[C@@H]1N`, for which the “viability change, negative = cytotoxic” value was -13.3%. On the same count and under the same terms, as for `COc1ccc2c(c1OC)CN1CCc3cc4c(cc3C1C2)OCO4` (stereo not given), the figure is -4.17% [at 42.5 µM]. `CC(C)[C@H](C(=O)O[C@H](C#N)c1cccc(Oc2ccccc2)c1)c1ccc(Cl)cc1`: the “viability change, negative = cytotoxic” value is -14.6%. As for `CC(=O)[O-].CC(=O)[O-].[Co+2]`, the “viability change, negative = cytotoxic” value was 9%. On to `CCCCCCCCOC(=O)c1ccc(C(=O)OCCCCCCCC)c(C(=O)OCCCCCCCC)c1`, for which the “viability change, negative = cytotoxic” value is 1.61%.

With `C[C@@H]1O[C@@H](O[C@@H]2C=C3CC[C@@H]4[C@H](CC[C@]5(C)[C@@H](c6ccc(=O)oc6)CC[C@]45O)[C@@]3(C)CC2)[C@H](O)[C@H](O)[C@H]1O`, the Potency is 0.0188 µM (active). For the molecule `CC(=O)c1ccc(-c2ccccc2)cc1`, the “viability change, negative = cytotoxic” value is -1.32%. With `CC1=C(C(=O)Nc2ccccc2)SCCO1`, the Potency result was “inactive”.
